Assay results published in PubChem BioAssay (NCATS).
Values joined by “and” are separate entries in the source; they are usually repeats but may differ in a detail not shown here. Identical values can stand only once. Results filed as inconclusive are left out. Active and inactive are the calls of the source. Calls come from the whole dose curve; as a rule, active = well fitted curve in the direction sought with a large enough effect; inconclusive = small, poorly fitted or top-dose-only effect, or another doubt; inactive = no such curve, though single readings can be large; an effect the other way counts as inactive or inconclusive.

Experiments:
[1] = qHTS of pediatric cancer cell lines to identify multiple opportunities for drug repurposing: Primary screen for TC32 cells (AID 1347089); note: nearly all actives have a fitted effect of over 60% in size; note: potency is the fitted concentration of half-maximal effect
Procedure, shortened: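 A viability screen of TC32 cells was run over 48 h, with primary MIPE doses spanning 0.78 nM–46 µM and NPC doses 0.59 nM–46 µM. ATP luminescence (CellTiter-Glo) served as the read-out.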

[2] = qHTS of pediatric cancer cell lines to identify multiple opportunities for drug repurposing: Primary screen for SJ-GBM2 cells (AID 1347091); note: potency is the fitted concentration of half-maximal effect
Procedure, shortened: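 Eight- or eleven-point concentration series, 48 h treatment at 37 degrees C in growth media; readout CellTiter-Glo luminescence. Potency and efficacy were taken from the concentration-response curves.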

[3] = qHTS of pediatric cancer cell lines to identify multiple opportunities for drug repurposing: Primary screen for A673 cells (AID 1347092); note: nearly all actives have a fitted effect of over 45% in size; note: potency is the fitted concentration of half-maximal effect
Procedure, shortened: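 Titration-based qHTS on A673 cells: MIPE compounds spanned 11 points (0.78 nM to 46 µM final), NPC compounds 8 points (0.59 nM to 46 µM final). Viability after 48 h was measured by ATP luminescence.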

[4] = qHTS of pediatric cancer cell lines to identify multiple opportunities for drug repurposing: Primary screen for SK-N-MC cells (AID 1347093); note: potency is the fitted concentration of half-maximal effect
Procedure, shortened: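 Metabolically active cells were quantified by ATP-dependent luminescence (CellTiter-Glo, 15 min at room temperature) following 48 h treatment. Cells had been plated at 500-1,000 per well and settled for 5 h beforehand.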

[5] = qHTS of pediatric cancer cell lines to identify multiple opportunities for drug repurposing: Primary screen for BT-37 cells (AID 1347094); note: potency is the fitted concentration of half-maximal effect
Procedure, shortened: (§1)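 Plated cells (500-1,000 per well, growth media) were allowed to settle for 5 hours, treated with compound dilutions for 48 hours, then lysed with CellTiter-Glo for 15 min at room temperature before luminescence reading.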

[6] = qHTS of pediatric cancer cell lines to identify multiple opportunities for drug repurposing: Primary screen for NB-EBc1 cells (AID 1347095); note: potency is the fitted concentration of half-maximal effect
Procedure, shortened: as §1

[7] = qHTS of pediatric cancer cell lines to identify multiple opportunities for drug repurposing: Primary screen for Saos-2 cells (AID 1347097); note: nearly all actives have a fitted effect of over 40% in size; note: potency is the fitted concentration of half-maximal effect
Procedure, shortened: as §1

[8] = qHTS of pediatric cancer cell lines to identify multiple opportunities for drug repurposing: Primary screen for NB1643 cells (AID 1347099); note: nearly all actives have a fitted effect of over 50% in size; note: potency is the fitted concentration of half-maximal effect
Procedure, shortened: as §1

[9] = qHTS of pediatric cancer cell lines to identify multiple opportunities for drug repurposing: Primary screen for BT-12 cells (AID 1347101); note: nearly all actives have a fitted effect of over 25% in size; note: potency is the fitted concentration of half-maximal effect
Procedure, shortened: (§2)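 Cells (500-1,000/well) rested 5 h, then received compounds for 48 h; metabolically active cells were measured by CellTiter-Glo luminescence. Final concentrations spanned up to 46 µM (MIPE, 11-point) or 0.59 nM-46 µM (NPC, 8-point) in primary screens, 11-point in follow-ups.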

[10] = qHTS of pediatric cancer cell lines to identify multiple opportunities for drug repurposing: Primary screen for Rh18 cells (AID 1347102); note: nearly all actives have a fitted effect of over 65% in size; note: potency is the fitted concentration of half-maximal effect
Procedure, shortened: (§3)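 Cells (500-1,000/well) in growth media were settled 5 h at 37 degrees C, then given compounds for 48 h. Viability was read as CellTiter-Glo luminescence. Primary runs used MIPE at 11 points (0.78 nM-46 µM) and NPC at 8 points (0.59 nM-46 µM); follow-ups used 11 points.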

[11] = qHTS of pediatric cancer cell lines to identify multiple opportunities for drug repurposing: Primary screen for OHS-50 cells (AID 1347103); note: nearly all actives have a fitted effect of over 40% in size; note: potency is the fitted concentration of half-maximal effect
Procedure, shortened: as §2

[12] = qHTS of pediatric cancer cell lines to identify multiple opportunities for drug repurposing: Primary screen for MG 63 (6-TG R) cells (AID 1347105); note: nearly all actives have a fitted effect of over 50% in size; note: potency is the fitted concentration of half-maximal effect
Procedure, shortened: as §1

[13] = qHTS of pediatric cancer cell lines to identify multiple opportunities for drug repurposing: Primary screen for control Hh wild type fibroblast cells (AID 1347106);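 note: series mostly up to about 46 µM; a drop in luminescence marks cytotoxicity and a rise apparent proliferation; nearly all actives have a fitted effect of over 55% in size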
Procedure, shortened: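 Viability after 48 h compound treatment at 37C, 500-1,000 cells/well, read as ATP luminescence with CellTiter-Glo. Primary screens used 11-point (MIPE, 0.78 nM-46 µM) or 8-point (NPC, 0.59 nM-46 µM) final concentrations; follow-up screens used 11-point dilutions.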

[14] = qHTS of pediatric cancer cell lines to identify multiple opportunities for drug repurposing: Primary screen for Rh30 cells (AID 1347107); note: series mostly up to about 46 µM; nearly all actives have a fitted effect of over 75% in size
Procedure, shortened: as §3

[15] = qHTS of pediatric cancer cell lines to identify multiple opportunities for drug repurposing: Primary screen for Rh41 cells (AID 1347108); note: nearly all actives have a fitted effect of over 70% in size; note: potency is the fitted concentration of half-maximal effect
Procedure, shortened: as §1

[16] = qHTS of pediatric cancer cell lines to identify multiple opportunities for drug repurposing: Primary screen for U-2 OS cells (AID 1347096); note: nearly all actives have a fitted effect of over 50% in size
Procedure, shortened: as §3

[17] = qHTS of pediatric cancer cell lines to identify multiple opportunities for drug repurposing: Primary screen for SK-N-SH cells (AID 1347098); note: nearly all actives have a fitted effect of over 65% in size; note: potency is the fitted concentration of half-maximal effect
Procedure, shortened: as §2

[18] = qHTS of pediatric cancer cell lines to identify multiple opportunities for drug repurposing: Primary screen for LAN-5 cells (AID 1347100); note: potency is the fitted concentration of half-maximal effect
Procedure, shortened: as §3

[19] = qHTS of pediatric cancer cell lines to identify multiple opportunities for drug repurposing: Primary screen for RD cells (AID 1347104); note: nearly all actives have a fitted effect of over 55% in size; note: potency is the fitted concentration of half-maximal effect
Procedure, shortened: as §1

Measured: Potency

COc1cc2c(c(OC)c1OC)-c1ccc(OC)c(=O)cc1[C@@H](NC(C)=O)CC2
active: [1] 7.5 nM and 1.3 nM | [2] 42.2 nM and 1 nM | [3] 0.0067 µM | [4] 4.2 nM and 1 nM | [5] 6.2 nM and 172 nM | [6] 42.2 nM and 1 nM | [7] 5.3 nM and 1.32 µM | [8] 0.0084 µM | [9] 11 nM and 1 nM | [11] 4.9 nM and 1 nM | [15] 20.9 µM
inactive: [10] | [12] | [13] | [14]

O=C(c1ccc(OCCN2CCCCC2)cc1)c1c(-c2ccc(O)cc2)sc2cc(O)ccc12
active: [2] 9.44 µM and 18.7 µM | [3] 10.6 µM and 18.7 µM | [4] 18.8 µM | [6] 20.9 µM | [7] 14.8 µM | [17] 13.7 µM | [18] 15 µM | [11] 27.6 µM and 24.3 µM | [19] 23.7 µM and 18.7 µM | [12] 26.6 µM and 18.7 µM
inactive: [1] | [16] | [13] | [14] | [15]

NC(=O)NO
inactive: [16] | [17] | [8] | [18] | [10] | [13] | [14]

COc1ccccc1OCCNCC(O)COc1cccc2[nH]c3ccccc3c12 (stereo not given)
not listed: [4] | [5] | [9] | [11] | [15] | [19]
inactive: all other assays above

Cc1cn([C@H]2C=C[C@@H](CO)O2)c(=O)[nH]c1=O
not listed: [4] | [19]
inactive: all other assays above

Fc1ccc([C@@H]2CCNC[C@H]2COc2ccc3c(c2)OCO3)cc1
not listed: [2] | [3] | [10] | [11] | [19]
inactive: all other assays above

O=c1c(O)c(-c2ccc(O)c(O)c2)oc2cc(O)cc(O)c12
inactive: [1] | [2] | [16] | [19] | [12] | [13] | [14] | [15]
active: [3] 14.8 µM | [4] 8.33 µM | [6] 23.5 µM | [17] 24.1 µM

Cc1cn([C@H]2C[C@H](N=[N+]=[N-])[C@@H](CO)O2)c(=O)[nH]c1=O
not listed: [3] | [4] | [8] | [17]
inactive: all other assays above

CN(C)CCOC(c1ccccc1)c1ccccc1
not listed: [1] | [4] | [8] | [11] | [19]
inactive: all other assays above

NC12CC3CC(CC(C3)C1)C2
not listed: [3] | [4] | [17]
inactive: all other assays above

Clc1ccc2nsnc2c1NC1=NCCN1
not listed: [4] | [19]
inactive: all other assays above

CC(CCc1ccc(O)cc1)NCCc1ccc(O)c(O)c1 (stereo not given)
inactive: [1] | [2] | [5] | [16] | [11] | [12] | [13] | [14] | [15]
active: [7] 18.7 µM and 21.1 µM | [10] 20.9 µM

CN1CCN(CCCN2c3ccccc3Sc3ccc(Cl)cc32)CC1
inactive: [1] | [6] | [16] | [13] | [14] | [15]
active: [3] 9.35 µM | [4] 0.0418 µM | [5] 9.68 µM | [7] 0.235 µM | [17] 24.4 µM | [18] 9.35 µM | [9] 6.11 µM | [11] 9.68 µM | [19] 9.35 µM and 26.6 µM

O=c1[nH]cc(F)c(=O)[nH]1
active: [6] 9.44 µM and 2.64 µM | [8] 5.26 µM | [18] 7.43 µM
not listed: [3] | [4] | [5] | [9] | [17]
inactive: all other assays above
